Source: PubChem BioAssay (National Center for Advancing Translational Sciences (NCATS))
Compounds with a hit are over-represented: about 0.87% of the library has one in this group of screens.
TDP1 inh: TDP1 (human) enzyme inhibition. 0.28% of 350,000 active. Potency, µM (doses to about 130 µM), without a hit: top-dose activity change, negative = inhibition, hits mostly inhibitors. recombinant TDP1, AlphaScreen DNA substrate cleavage. AID 485290. Q9NUW8; note: nearly all actives have a fitted effect of over 40% in size
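Tdp1 1 nM final; 15 min RT w/ cpd; substrate 15 nM, 5 min; beads 10 ug/ml, 10 min; AlphaScreen read. Neg ctrl: no enzyme.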
BLM inh: Bloom syndrome helicase (human) inhibition. P54132. recombinant BLM DNA unwinding, fluorescence dequenching. Potency, µM (doses to about 56.1 µM), inactives show top-dose activity change, negative = inhibition, most hits filed as inhibitors. 0.2% of 350,000 active. AID 2528;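 note: plate controls were vehicle for no effect and no enzyme for full effect; nearly all actives have a fitted effect of over 35% in size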
APEX1 inh: inhibitors of human APE1 endonuclease. P27695. recombinant APE1, TAMRA/BHQ-2 abasic DNA cleavage fluorescence. Potency, µM (series often up to 65.8 µM), for inactives: at the top dose activity change, negative = inhibition, hits mostly inhibitors. 0.35% of 350,000 active. AID 2517;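 note: plate controls were vehicle for no effect and reference inhibitor for full effect; nearly all actives have a fitted effect of over 55% in size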
Target sequence (P27695 whole entry, looked up): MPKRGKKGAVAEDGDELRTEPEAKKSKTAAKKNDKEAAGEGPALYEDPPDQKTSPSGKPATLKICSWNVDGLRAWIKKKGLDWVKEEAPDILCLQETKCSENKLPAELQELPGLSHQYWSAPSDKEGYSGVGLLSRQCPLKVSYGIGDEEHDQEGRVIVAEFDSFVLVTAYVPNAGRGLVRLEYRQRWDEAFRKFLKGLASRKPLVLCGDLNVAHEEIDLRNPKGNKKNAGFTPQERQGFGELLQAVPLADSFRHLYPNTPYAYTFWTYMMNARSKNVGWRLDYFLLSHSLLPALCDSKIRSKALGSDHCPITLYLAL
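Substrate: short duplex with […] THF abasic site, 5'-TAMRA and 3'-BHQ-2, 50 nM final. APE1 at 0.75 nM, preincubated 15 min RT with compound. Fluorescence increase from first to third read measured activity.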
GCN5L2 inh: blocks human GCN5L2 histone acetyltransferase. GCN5L2 HAT assay, ThioGlo1 CoA-SH fluorescence. AID 504327. 0.21% of 390,000 active. Potency, µM (series often up to 58.9 µM), for inactives: at the highest dose activity change, negative = inhibition, usual class: inhibitors
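Enzyme at 20nM final was mixed with library compounds for 15 min at room temperature. Peptide H3(1-25) at 75uM, acetyl-CoA at 70uM and ThioGlo1 at 50uM were then added. Plates were read immediately and after 20 min (Ex340nm/Em540nm).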
RECQ1 helicase: RECQ1 (human) helicase inhibition. 0.54% of 240,000 active. Potency, µM (top dose mostly 57.3 µM), without a hit: top-dose activity, negative = inhibition, actives largely listed as inhibitors. RECQ1 DNA unwinding, red fluorescence kinetic read. AID 2549;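 note: plate controls were vehicle for no effect and no enzyme for full effect; nearly all actives have a fitted effect of over 30% in size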
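50 nM RECQ1T1 preincubated 15 min with compound in Tris pH 8.0 buffer with MgCl2, DTT, Tween-20 and 2.5 ug/ml poly(dI-dC); started with 200 nM TAMRA/BHQ-2 forked duplex and 2 mM ATP. Unwinding read as fluorescence (525/598 nm), two reads 2 h apart.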
The depositor's hits bear a star; i = inactive; ? = inconclusive; nt = no result shown; ! = not active in a repeat; [ ] = another dose, or the depositor's remark. Calls come from the whole dose curve; as a rule, active = well fitted curve in the direction sought with a large enough effect; inconclusive = small, poorly fitted or top-dose-only effect, or another doubt; inactive = no such curve, though single readings can be large; an effect the other way counts as inactive or inconclusive. Unless noted, % is set by controls: 0 for no effect and ±100 for the full control effect; potency is the fitted concentration of half-maximal effect.

SMILES	TDP1 inh	BLM inh	APEX1 inh	GCN5L2 inh	RECQ1 helicase
CC(=O)Nc1ccc(S(=O)(=O)N(C)c2ccc(OCCOc3cccc(C)c3)cc2)cc1	12.6µM*	nt	?	-10.7%	nt
Cc1cc(=O)oc2cc(OCc3ccc(C(=O)OCC(=O)NC4CCS(=O)(=O)C4)cc3)ccc12 (configuration not stated)	8.91µM*	3.0%	?	-22.8%	-7.5%
Cc1cc(-c2ccc(N=Nc3cc(S(=O)(=O)O)c4ccccc4c3N)c(C)c2)ccc1N=Nc1cc(S(=O)(=O)O)c2ccccc2c1N	13.2%	nt	25.1µM*	nt	12.6µM*
CC(=O)Nc1cccc(S(=O)(=O)N2CCN(S(=O)(=O)c3ccc4c(c3)OCCO4)CC2)c1	-2.6%	nt	nt	nt	nt
COc1ccc(C2Nc3ccccc3C(=O)N2CCc2ccccc2)cc1COc1ccc(NC(C)=O)cc1 (configuration not stated)	0.5%	nt	nt	nt	nt
CCc1ccc(OCc2nnc(-c3ccccc3Br)o2)cc1	50.1µM*	nt	14.0%	-11.1%	nt
CCCCc1cc(=O)oc2cc(C)cc(OCC(=O)N[C@@H](CSCc3ccccc3)C(=O)O)c12	nt	-0.8%	7.3%	1.78µM*	nt
Cc1cc(C)c(S(=O)(=O)/N=C2\C=C(NS(=O)(=O)c3ccccc3)C(=O)c3ccccc32)c(C)c1	nt	-11.8%	-20.1%	-13.0%	nt
Cc1nc2cnc(N3CCNCC3)nc2n(CCC#N)c1=O	nt	-2.9%	-0.2%	28.2µM*	-5.9%
COc1cccc(-c2nnc(NC(=O)c3ccco3)s2)c1	0.9%	-0.5%	38.8%	-19.2%	nt
CC(=O)C1=C(c2ccccc2)NC(=S)NC1c1ccc(O)c(O)c1 (configuration not stated)	-2.7%	-16.2%	12.6µM*	-10.6%	?
COc1ccc(C(=O)n2cnc(N)n2)cc1	7.8%	-1.5%	-2.1%	2.24µM*	-12.1%
O=c1c2ccccc2nc(-c2ccccc2O)n1Cc1ccccc1	-0.5%	nt	nt	nt	nt
COC(=O)c1ccc(C(NC(=O)OCc2ccccc2)/C(F)=C/[C@@H](C)C(=O)Nc2ccc(OC)cc2)cc1 (some centres not stated)	4.5%	0.4%	-0.1%	nt	-0.5%
Cc1ccsc1/C=C/C1=NCCCN1C	2.0%	3.8%	5.8%	-4.2%	15.2%
O=C(N/N=C/C=C\c1ccco1)c1cccs1	1.3%	17.8µM*	9.4%	?	-12.1%
O=C(O)c1ccc2[nH]c3c(c2c1)CSCC3	20µM*	-1.6%	7.3%	-5.6%	1.6%
COc1ccc(-n2sc3ccc(F)cc3c2=O)cc1	0.4%	nt	23.1%	2.82µM*	nt
CO[C@@H]1COC(=O)C/C=C\[C@H](C)[C@H](OC)COC(=O)[C@H]2CCCN2C(=O)C/C=C\[C@H]1C	0.5%[21 µM]	-0.2%[12.4 µM]	8.4%[12.4 µM]	nt	i[11.5 µM]
CN1CCCN=C1/C=C\c1cccs1	nt	1.9%[21.4 µM]	0.4%[21 µM]	11.2µM*	-5.8%[25.9 µM]
Cc1ccc(C(=O)OCC(=O)Nc2ccccc2)cc1S(=O)(=O)N1CCCCC1	nt	nt	-24.3%	-1.5%	nt
CC1(C)SC2C(NC(=O)C(C(=O)O)c3ccccc3)C(=O)N2C1C(=O)O (configuration not stated)	7.9%[56.1 µM]	-3.2%	nt	8.9%	i
COCC(C)NC(=O)C(C)N1c2cccc3cccc(c23)S1(=O)=O (configuration not stated)	20µM*	-1.0%	-11.8%	-13.0%	nt
COc1ccc2nc(-c3ccccc3)cc(C(=O)OCC(=O)N3CCCCC3)c2c1	44.7µM*	nt	-24.9%	?	nt
CNc1cccc(S(=O)(=O)N2CCCN(S(=O)(=O)c3ccc4c(c3)OCCO4)CC2)c1	0.0%	nt	nt	nt	nt
SMILES	TDP1 inh	BLM inh	APEX1 inh	GCN5L2 inh	RECQ1 helicase
C=CCNc1oc(-c2cccc(Br)c2)nc1C#N	nt	nt	-1.9%	nt	nt
CCCSS/C(CCO)=C(/C)N(C=O)Cc1cnc(C)nc1N	nt	-0.2%	nt	-0.4%	nt
c1ccc(Nc2nc(NCc3ccco3)nc3nccnc23)cc1	50.1µM*	nt	nt	nt	nt
COc1ccc(COC(=O)N/N=C2/C[C@@H](O)[C@@H](O)[C@@H]3[C@@H]4C(=O)N(c5cccc(Oc6ccccc6)c5)C(=O)[C@H]4CC[C@@H]23)cc1	6.9%[21 µM]	2.3%[12.4 µM]	?	nt	i[11.5 µM]
Cc1nc2ccc(S(=O)(=O)N3CCN(S(=O)(=O)c4c(F)cccc4F)CC3)cc2s1	-3.7%	nt	nt	nt	nt
CN1CCN(c2ncnc3ccc(-c4cccnc4)cc23)CC1	nt	7.8%	-0.4%	-16.7%	i
CN(Cc1ccccc1)c1nc(-c2ccc(F)cc2)cc(C(F)(F)F)n1	22.4µM*	-3.1%	nt	-7.2%	nt
C=CCC1C=CC(OC(=O)OCC)C(COC(=O)OCC)O1 (configuration not stated)	4.8%[21 µM]	0.7%[12.4 µM]	?	nt	i[11.5 µM]
O=S1(=O)N=C(Oc2ccc(C(F)(F)F)cc2)c2ccccc21	1.1%	nt	nt	nt	nt
O=C1c2ccccc2C(=O)N1c1cc(=O)c2ccccc2[nH]1	1.9%	nt	nt	nt	nt
COc1ccc(C2Oc3ccccc3C(=O)N2Cc2ccccc2)cc1COc1ccc(NC(C)=O)cc1 (configuration not stated)	0.9%	nt	nt	nt	nt
COC(=O)CC1Oc2cc3oc4c(c3cc2O1)C(=O)CC(C)(C)C4 (configuration not stated)	3.3%	2.4%	9.8%	nt	-6.3%
Cc1ccc(NS(=O)(=O)c2ccc3c(c2)CC(=O)N3)c(C)c1	nt	-1.0%	31.1%	25.1µM*	nt
COc1ccccc1OCCNC(=O)c1ccco1	4.6%	-1.0%	-5.5%	-2.2%	nt
COc1c(O)c(O)cc2c1oc1c3cc(C)ccc3oc(=O)c21	9.9%	?	?	nt	8.91µM*
Cc1cccc(Nc2ccccc2C(=O)O)c1C	0.0112µM*!	1.9%	21.9%	-3.8%	-12.3%
COc1ccc(C2=Nn3c(nnc3-c3ccccc3Cl)SC2)cc1O[C@H]1CCOC1	nt	nt	-8.5%	nt	nt
C[C@@H](NC(=O)c1nc[nH]c1C(=O)N[C@@H](Cc1ccccc1)C(=O)OCc1ccccc1)c1ccccc1	9.0%	-15.0%	-2.5%	-4.6%	-25.9%
CC(=O)N1CCOc2ccc(S(=O)(=O)NCCc3ccc(S(N)(=O)=O)cc3)cc21	-5.0%	-0.8%	-5.4%	-0.6%	nt
CC[n+]1c(/C=C/C=C2/N(C)c3ccccc3C2(C)C)sc2ccccc21	nt	nt	nt	28.2µM*	nt
CO[C@H]1COC(=O)[C@H](C)NC(=O)C/C=C\[C@@H](C)[C@@H](NS(=O)(=O)c2ccc(C)cc2)COC(=O)[C@H](OCc2ccccc2)/C=C\[C@@H]1C	5.8%[21 µM]	-0.3%[12.4 µM]	?	nt	-6.4%[11.5 µM]
COc1ccc(NCc2ccc([N+](=O)[O-])s2)cc1	11.5%	-6.4%	31.6µM*	-2.5%	-4.8%
O=C(O)CC12CC3CC(C1)CC(n1ncc(NCc4ccc5c(c4)OCO5)c(Cl)c1=O)(C3)C2	0.0%	-3.4%	-9.2%	-2.6%	39.8µM*
Cc1ccc(C(=O)N/N=C\c2ccc(Br)o2)o1	2.0%	-0.9%	-3.3%	2.51µM*	-1.2%
CC12CCC3C(CC3(C)C)C(C)(CCC1=O)O2 (configuration not stated)	10.1%[56.1 µM]	-9.2%	1.5%	0.3%	i
CCn1c(SCC(=O)OC)nc2sc3c(c2c1=O)CC(C)(C)OC3	5.6%	-2.2%	1.4%	-1.3%	-6.9%
